This note sets out measurements from PubChem BioAssay (NCI).

The panel holds about 79,000 compounds, 15% with a hit somewhere; the sample as a whole holds those more often. Values without a mark were called inactive. The source made the active and inactive calls. Cut-off read from the data, not from the text of the source: active = growth inhibition above about 70%; inactive = the rest.

Assay [1] in a line: NCI Yeast Anticancer Drug Screen. Data for the rad50 strain (AID 155).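 Note: 0% = growth of vehicle-only cultures of the same strain.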 To be noted: S. cerevisiae rad50 strain growth inhibition, hits give high values. The gist of the method: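 Genetically altered yeast (DNA repair pathway); compound treatment; growth inhibition vs vehicle ctrl.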
A short description of assay [2]: NCI Yeast Anticancer Drug Screen. Data for the mec2-1 strain (AID 157). To be noted: S. cerevisiae mec2-1 strain, hits give high values. The gist of the method: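 Growth inhibition is read against vehicle-treated controls after compound exposure of the mec2-1 yeast strain, which is defective in DNA damage repair or cell cycle control.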
Assay [3] is described as follows: NCI Yeast Anticancer Drug Screen. Data for the sgs1 mgt1 strain (AID 161).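 Note: 0% = growth of cultures given vehicle only.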 To be noted: S. cerevisiae sgs1 mgt1 strain, hits give high values. The gist of the method:
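Percent growth inhibition was derived by comparing compound-exposed mutant yeast with vehicle-exposed cultures. The strain carries alterations in DNA damage repair.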

A short description of assay [4]: NCI Yeast Anticancer Drug Screen. Data for the cln2 rad14 strain (AID 165).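 Note: 0% = growth equal to vehicle treated cultures.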 To be noted: S. cerevisiae cln2 rad14 strain, hits give high values. The gist of the method:
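Growth inhibition, relative to vehicle-treated controls, is the read-out. The test organism is a yeast strain with defined genetic alterations, cln2 rad14.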

Assay [5] can be described thus: NCI Yeast Anticancer Drug Screen. Data for the bub3 strain (AID 167). To be noted: S. cerevisiae bub3 mutant strain, hits give high values. An outline of the steps: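 Yeast carrying a defined mutation is treated with each compound, and growth is compared with that of vehicle-exposed cells to give inhibition.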
A short description of assay [6]: NCI Yeast Anticancer Drug Screen. Data for the mlh1 rad18 strain (AID 175). To be noted: S. cerevisiae mlh1 rad18 strain growth inhibition, hits give high values. An outline of the steps:
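Cells of a genetically altered yeast strain, deficient in DNA damage repair, were treated with compound. Their growth was then compared with that of vehicle-treated cultures to give inhibition.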

[7] abbreviates: at 5.0 µM (retest, dose inferred, filed as 0.5).
[8] abbreviates: at 50.0 µM (retest, dose inferred, filed as 5.0).

Turning to `COC(=O)C1=Cc2cc3c(cc2[C@H](c2ccc4c(c2)OCO4)C1C(=O)OC)OCO3` (stereo not given in full), the growth inhibition in assay [1] (setting [7]) was 2%; in assay [1] (setting [8]), 26%; in assay [1] (at 50.0 µM) it was 48.6%; in assay [2] (setting [7]), -5%; in assay [2] (setting [8]), 20%; in assay [2] (at 50.0 µM), 33.9%. In addition, the growth inhibition is 3% in assay [3] (setting [7]); 40% in assay [3] (setting [8]); 47.5% in assay [3] (at 50.0 µM); 0% in assay [4] (setting [7]); 40% in assay [4] (setting [8]); 37% in assay [4] (at 50.0 µM). The growth inhibition in assay [5] (setting [7]) is 26%; in assay [5] (setting [8]), 70% (active); in assay [5] (at 50.0 µM), 71.4% (active); in assay [6] (setting [7]) it was 2%; in assay [6] (setting [8]) it was 23%; in assay [6] (at 50.0 µM), 56.8%.

Consider `OCc1ccc2c(c1)CC1(C2)Cc2cc3c(cc2C1O)CCC3` (stereo not given), for which the growth inhibition is 20% in assay [1] (setting [7]); 41% in assay [1] (setting [8]); 48.6% in assay [1] (at 50.0 µM); 18% in assay [2] (setting [7]); 36% in assay [2] (setting [8]); 42.4% in assay [2] (at 50.0 µM). The growth inhibition in assay [3] (setting [7]) is 3%; in assay [3] (setting [8]) it was 22%; in assay [3] (at 50.0 µM), 51.8%; in assay [4] (setting [7]) it was 5%; in assay [4] (setting [8]), 51%; in assay [4] (at 50.0 µM), 47.4%. Further, the growth inhibition in assay [5] (setting [7]) was 21%; in assay [5] (setting [8]), 59%; in assay [5] (at 50.0 µM), 33.2%; in assay [6] (setting [7]), 20%; in assay [6] (setting [8]), 57%; in assay [6] (at 50.0 µM), 71% (active).

Consider `c1ccc2c(Nc3ccc(Oc4ccc(Nc5c6ccccc6nc6ccccc56)cc4)cc3)c3ccccc3nc2c1`, for which the growth inhibition is 50% in assay [1] (setting [7]); 99% (active) in assay [1] (setting [8]); 82.8% (active) in assay [1] (at 50.0 µM); 8% in assay [2] (setting [7]); 100% (active) in assay [2] (setting [8]); 6.6% in assay [2] (at 50.0 µM). Moreover, the growth inhibition in assay [3] (setting [7]) is 31%; in assay [3] (setting [8]) it was 99% (active); in assay [3] (at 50.0 µM), -22.9%; in assay [4] (setting [7]), 6%; in assay [4] (setting [8]), 99% (active); in assay [4] (at 50.0 µM), 6.45%. Moreover, the growth inhibition was 10% in assay [5] (setting [7]); 99% (active) in assay [5] (setting [8]); -1.8% in assay [5] (at 50.0 µM); 20% in assay [6] (setting [7]); 99% (active) in assay [6] (setting [8]); 10.3% in assay [6] (at 50.0 µM).

With `CC1(C)CCC2(CC1)CC(=O)OC(=O)C2`, the growth inhibition was -159% in assay [1] (setting [7]); -162% in assay [1] (setting [8]); -3.9% in assay [1] (at 50.0 µM); -50% in assay [2] (setting [7]); -54% in assay [2] (setting [8]); 18.5% in assay [2] (at 50.0 µM). For the same molecule, the growth inhibition in assay [3] (setting [7]) is -64%; in assay [3] (setting [8]), -62%; in assay [3] (at 50.0 µM), 6.6%; in assay [4] (setting [7]), -59%; in assay [4] (setting [8]) it was -59%; in assay [4] (at 50.0 µM), 27.8%. The growth inhibition was -71% in assay [5] (setting [7]); -82% in assay [5] (setting [8]); -3.4% in assay [5] (at 50.0 µM); -145% in assay [6] (setting [7]); -117% in assay [6] (setting [8]); 3.95% in assay [6] (at 50.0 µM).

Take `COC(=O)CCc1c(Cc2ccc[nH]2)[nH]c(C(=O)OCc2ccccc2)c1C`: the growth inhibition was -20% in assay [1] (setting [7]); 91% (active) in assay [1] (setting [8]); 55% in assay [1] (at 50.0 µM); -12% in assay [2] (setting [7]); 92% (active) in assay [2] (setting [8]); 71% (active) in assay [2] (at 50.0 µM). The growth inhibition in assay [3] (setting [7]) is -12%; in assay [3] (setting [8]), 94% (active); in assay [3] (at 50.0 µM) it was 69%; in assay [4] (setting [7]) it was -32%; in assay [4] (setting [8]), 95% (active); in assay [4] (at 50.0 µM), 77.5% (active). The growth inhibition is -35% in assay [5] (setting [7]); 92% (active) in assay [5] (setting [8]); 76.3% (active) in assay [5] (at 50.0 µM); -5% in assay [6] (setting [7]); 94% (active) in assay [6] (setting [8]); 74.8% (active) in assay [6] (at 50.0 µM).

For `CCNc1cc(N)[n+](CC)c2n[nH]c(/N=C/c3cc(Cl)cc(Cl)c3O)c12`, the growth inhibition was 37% in assay [1] (setting [7]); 80% (active) in assay [1] (setting [8]); 88% (active) in assay [1] (at 50.0 µM); 26% in assay [2] (setting [7]); 77% (active) in assay [2] (setting [8]); 87.5% (active) in assay [2] (at 50.0 µM). Besides, the growth inhibition is 41% in assay [3] (setting [7]); 98% (active) in assay [3] (setting [8]); 89.8% (active) in assay [3] (at 50.0 µM); 63% in assay [4] (setting [7]); 98% (active) in assay [4] (setting [8]); 79.9% (active) in assay [4] (at 50.0 µM). The growth inhibition in assay [5] (setting [7]) is 87% (active); in assay [5] (setting [8]), 97% (active); in assay [5] (at 50.0 µM) it was 90.3% (active); in assay [6] (setting [7]), 37%; in assay [6] (setting [8]), 78% (active); in assay [6] (at 50.0 µM) it was 88.2% (active).

As to `CCCC(=O)Oc1ccc(OCc2ccccc2)cc1`, the growth inhibition is -1% in assay [1] (setting [7]); 55% in assay [1] (setting [8]); -23.8% in assay [1] (at 50.0 µM); -1% in assay [2] (setting [7]); 55% in assay [2] (setting [8]); -15.1% in assay [2] (at 50.0 µM). Moreover, the growth inhibition in assay [3] (setting [7]) is 0%; in assay [3] (setting [8]) it was 55%; in assay [3] (at 50.0 µM), 1.6%; in assay [4] (setting [7]), -3%; in assay [4] (setting [8]), -15%; in assay [4] (at 50.0 µM), -41.8%. Besides, the growth inhibition in assay [5] (setting [7]) is 23%; in assay [5] (setting [8]) it was 77% (active); in assay [5] (at 50.0 µM), 75.2% (active); in assay [6] (setting [7]), 0%; in assay [6] (setting [8]) it was 42%; in assay [6] (at 50.0 µM), -10.9%.

Regarding `COc1ccc(-c2nc(N)n(C)c2SSc2c(-c3ccc(OC)cc3)nc(N)n2C)cc1`, the growth inhibition in assay [1] (setting [7]) was 2%; in assay [1] (setting [8]) it was 26%; in assay [1] (at 50.0 µM), 23.6%; in assay [2] (setting [7]) it was -4%; in assay [2] (setting [8]) it was 26%; in assay [2] (at 50.0 µM) it was 5.2%. Moreover, the growth inhibition is 28% in assay [3] (setting [7]); 27% in assay [3] (setting [8]); 2.5% in assay [3] (at 50.0 µM); 6% in assay [4] (setting [7]); 30% in assay [4] (setting [8]); 6.95% in assay [4] (at 50.0 µM). Moreover, the growth inhibition was 41% in assay [5] (setting [7]); 50% in assay [5] (setting [8]); 3.6% in assay [5] (at 50.0 µM); -2% in assay [6] (setting [7]); 28% in assay [6] (setting [8]); -15.6% in assay [6] (at 50.0 µM).

In the case of `CN(Cc1ccccc1)CC(O)c1ccc(/C=C/c2ccc(Cl)cc2)cc1` (stereo not given), the growth inhibition in assay [1] (setting [7]) is 55%; in assay [1] (setting [8]), 66%; in assay [1] (at 50.0 µM), 86.1% (active); in assay [2] (setting [7]), 38%; in assay [2] (setting [8]) it was 66%; in assay [2] (at 50.0 µM), 65.5%. Moreover, the growth inhibition in assay [3] (setting [7]) is 87% (active); in assay [3] (setting [8]), 92% (active); in assay [3] (at 50.0 µM) it was 95.9% (active); in assay [4] (setting [7]), 52%; in assay [4] (setting [8]) it was 64%; in assay [4] (at 50.0 µM) it was 87.6% (active). Besides, the growth inhibition in assay [5] (setting [7]) was 68%; in assay [5] (setting [8]), 82% (active); in assay [5] (at 50.0 µM) it was 69.6%; in assay [6] (setting [7]), 56%; in assay [6] (setting [8]), 73% (active); in assay [6] (at 50.0 µM), 86.2% (active).

With `COc1ccc(CCN2CC(=O)N3CSCC3C2=O)cc1OC` (stereo not given), the growth inhibition in assay [1] (setting [7]) was 6%; in assay [1] (setting [8]) it was 24%; in assay [1] (at 50.0 µM), 66.7%; in assay [2] (setting [7]), 5%; in assay [2] (setting [8]), 16%; in assay [2] (at 50.0 µM), 7.05%. Besides, the growth inhibition in assay [3] (setting [7]) is 9%; in assay [3] (setting [8]) it was 27%; in assay [3] (at 50.0 µM), 34.8%; in assay [4] (setting [7]), 4%; in assay [4] (setting [8]), 27%; in assay [4] (at 50.0 µM), 25.4%. The growth inhibition in assay [5] (setting [7]) is 3%; in assay [5] (setting [8]), 28%; in assay [5] (at 50.0 µM), 21.8%; in assay [6] (setting [7]), -1%; in assay [6] (setting [8]) it was 14%; in assay [6] (at 50.0 µM) it was 37.2%.
